Data reported in PMC4336329 (PLoS ONE, 2015).
The whole screen tested about 310,000 compounds, of which about 2,200 (0.71%) showed an effect of 50% or more. Effects have a minus sign here. This is one part of a sample in which strong results are shown more often than they occur.

What follows are molecules tested against human ether-à-go-go-related gene (hERG) potassium channel (human, UniProt Q12809) (assay: primary screen, population patch clamp on CHO cells stably expressing hERG; higher = less effect of the substance).
Chain of human ether-à-go-go-related gene (hERG) potassium channel (Q12809 whole entry, looked up): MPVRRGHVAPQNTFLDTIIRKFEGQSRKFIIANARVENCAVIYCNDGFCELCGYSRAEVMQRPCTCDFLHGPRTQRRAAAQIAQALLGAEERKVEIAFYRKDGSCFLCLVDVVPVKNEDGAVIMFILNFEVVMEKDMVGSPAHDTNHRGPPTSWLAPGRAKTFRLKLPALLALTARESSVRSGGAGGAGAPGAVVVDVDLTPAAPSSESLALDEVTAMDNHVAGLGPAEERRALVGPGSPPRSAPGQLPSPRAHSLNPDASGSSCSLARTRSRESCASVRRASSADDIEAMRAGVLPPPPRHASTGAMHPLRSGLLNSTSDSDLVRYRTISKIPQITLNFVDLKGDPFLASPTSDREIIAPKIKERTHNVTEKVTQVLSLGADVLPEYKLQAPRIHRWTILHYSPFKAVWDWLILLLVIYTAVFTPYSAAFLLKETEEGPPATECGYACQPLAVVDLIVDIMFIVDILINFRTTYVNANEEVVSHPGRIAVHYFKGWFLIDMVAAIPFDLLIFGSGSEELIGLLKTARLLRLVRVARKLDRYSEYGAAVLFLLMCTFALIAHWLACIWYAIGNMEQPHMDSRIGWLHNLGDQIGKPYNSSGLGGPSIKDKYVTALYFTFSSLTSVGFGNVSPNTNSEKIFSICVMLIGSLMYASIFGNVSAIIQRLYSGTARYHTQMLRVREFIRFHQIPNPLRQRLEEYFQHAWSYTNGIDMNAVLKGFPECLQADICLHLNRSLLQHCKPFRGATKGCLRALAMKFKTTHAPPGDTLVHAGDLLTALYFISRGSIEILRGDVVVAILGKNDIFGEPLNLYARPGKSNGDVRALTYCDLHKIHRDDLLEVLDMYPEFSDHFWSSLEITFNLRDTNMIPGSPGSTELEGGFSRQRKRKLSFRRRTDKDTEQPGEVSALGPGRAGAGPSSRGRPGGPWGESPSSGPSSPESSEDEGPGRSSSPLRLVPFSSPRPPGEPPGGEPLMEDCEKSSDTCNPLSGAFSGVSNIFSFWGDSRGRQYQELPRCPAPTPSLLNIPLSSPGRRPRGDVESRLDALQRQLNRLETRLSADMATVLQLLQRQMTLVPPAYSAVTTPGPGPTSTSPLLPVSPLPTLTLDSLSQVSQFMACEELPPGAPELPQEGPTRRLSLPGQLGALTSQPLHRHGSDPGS

SMILES | hERG current change (%, negative = inhibition) at 1uM [%]
COc1ccc(CCNC(=O)Cn2c(=O)n(CC3CCCO3)c(=O)c3ccccc32)cc1OC (stereo not drawn) | 3.58
CC(=O)Oc1ccc(-c2nc3c(C)cccc3c(=O)o2)cc1 | 11.9
O=C(Nc1ccccc1N1CCN(C(=O)c2ccc(Cl)cc2)CC1)c1ccc(Br)cc1 | -4.26
CCOc1cccc(CNc2ccc(O)cc2)c1OCc1ccc(Cl)cc1Cl | 10.8
CCOC(=O)N1CCC(N2CCCC(C(=O)c3cccc(OC(C)C)c3)C2)CC1 (stereo not drawn) | -61.3
O=C(O)CC1(CC(=O)Nc2ccc(C(F)(F)F)cc2)CCCC1 | 15.6
COc1cc(OC)c(NC(=O)c2cncn2-c2ccc(F)cc2)cc1Cl | 5.23
CCCCN(CCCC)/C(N)=N/c1nc(C)cc(C)n1 | -51.8
C=CCn1c(O)c(C(C)=NCCN2CCN(C(=S)NC)CC2)c(=O)[nH]c1=O | 4.36
COc1ccc(CN2CCN(Cc3ccon3)CC2CCO)c(C)c1C (stereo not drawn) | 2.93
CCC(CC)NCCOC(=O)c1ccc([N+](=O)[O-])cc1 | -3.41
Cc1cccc(NC(=O)CN2CCN(C(=O)c3cncn3-c3ccc(F)cc3)CC2)c1C | -22.2
CCCCCC(=O)N1CCN(CCN=CC2=C(O)CC(c3ccco3)CC2=O)CC1 (stereo not drawn) | -74.7
Cc1csc2nc(CSc3nc4ccccc4o3)c(Br)n12 | 15.9
OCC[N+]12CCC(CC1)C(C(O)(c1ccccc1)c1ccccc1)C2 (stereo not drawn) | 15.2
CN(C)CCCN(C(=O)CCc1ccccc1)c1nc2ccc(F)cc2s1.Cl | -24.8
COc1ccc(NC(=O)NC2CC3CCCC(C2)N3Cc2ccccc2)cc1 (stereo not drawn) | -17.4
Cl.O=C(NCCN1CCCC1)c1cccc(Cl)c1 | -13.1
CC(COc1ccccc1)N1CCC(CO)(Cc2ccccc2)CC1 (stereo not drawn) | -13.3
CCCCC(O)(CCN1CCOCC1)c1ccc(Cl)cc1.Cl (stereo not drawn) | -51.3
OCCC1CN(Cc2cccn2-c2nccs2)CCN1CCc1ccccc1 (stereo not drawn) | -57.1

SMILES | hERG current change (%, negative = inhibition) at 1uM [%]
O=C1Nc2ccccc2N=C(c2ccccc2)C1N1CCOCC1 (stereo not drawn) | 18.1
CN(C)CCCN(C(=O)C1COc2ccccc2O1)c1nc2cc3c(cc2s1)OCO3.Cl (stereo not drawn) | -21.3
COc1cccc(NC(=S)N(CCCN2CCCC(C)C2)Cc2cccs2)c1 (stereo not drawn) | -30.2
COc1ccccc1C1/C(=C(/O)c2ccccc2)C(=O)C(=O)N1CC(C)C (stereo not drawn) | 10.7
O=C(Cn1cnc2c(NC(=O)OCc3ccccc3)ncnc21)NCc1ccccn1 | 0.393
CSCCC(NC(=O)c1ccc(Cl)cc1)C(=O)OCC(=O)Nc1ccc(C#N)cc1 (stereo not drawn) | -1.39
COc1ccc(CCNC(=O)/C(=C/c2cccnc2)NC(=O)c2ccccc2)cc1 | 3.27
COc1ccc(C(=O)NC2CC2)cc1OC1CCN(Cc2ccccc2O)CC1 | -91.5
Cc1ccc(C(=O)N/C(=C/c2ccc(-c3cccc([N+](=O)[O-])c3)o2)C(=O)NC(C)C)cc1 | 10.1
CN(C)S(=O)(=O)N1CCC(Oc2cccc(C(=O)NC3CCCCC3)c2)CC1 | 2.87
Cl.OCCNc1nc(N2CCCCC2)nc2ccccc12 | -18.4
COc1ccc(C(OCC(O)CNCCc2ccc(S(N)(=O)=O)cc2)c2ccc(OC)cc2)cc1 (stereo not drawn) | -1.33
CC(CN1CCC(n2nccc2NC(=O)c2ccccc2Cl)CC1)c1ccccc1 (stereo not drawn) | -43.6
CC(=O)n1nc(-c2ccccc2)nc1NCc1cccs1 | 7.45
c1ccc(-n2nnnc2-n2ccnc2)cc1 | 2.97
CCCC(C(=O)OCC)P(=O)(c1ccccc1)c1ccccc1 (stereo not drawn) | -0.896
COc1ccc(-n2c(NCCN(C)C)nc3sc4c(c3c2=O)CCCCC4)cc1 | -69.4
COC(=O)C1=C(c2cc3ccccc3s2)C[C@@H]2CC[C@H]1N2C(=O)NCCCOC(C)C | 2.84
O=C(CSc1nnc(-c2cccnc2)n1Cc1ccco1)NCc1ccc2c(c1)OCO2 | -20.4
Fc1ccc(N2CCN(Cc3cn[nH]c3-c3ccccc3)CC2)cc1 | -27
COC(=O)c1c(NC(=O)CN2CCN(Cc3ccc4c(c3)OCO4)CC2)sc(C)c1C.O=C(O)C(=O)O | 5.45
